Measurements reported in the supplement of paper PMC11732987, “Enantioselective OTUD7B fragment discovery through chemoproteomics screening and high-throughput optimisation” (Communications Chemistry, 2025).

How the values were obtained:
Experiment in all cases: log2 ratio of Biotin-Ahx-Ub-VS probe labelling (fragment/DMSO); higher = less target engagement (more negative = stronger competition), active = hit call of the paper (q ≤ 0.05, log2 ratio ≤ -1)
Details in all cases: compound concentration: 200 uM; treatment time: 3 h
USP16 = USP16 (UniProt Q9Y5T5)
Outline: (§1)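 HEK293T lysate in Tris/CHAPS/IGEPAL buffer with protease inhibitors (495 µg per sample) was given fragment at 200 µM or vehicle for 3 h, in triplicate. It then received Biotin-Ahx-Ub-VS at 0.5 µM final for 1 h. Labelled DUBs were NeutrAvidin-enriched, digested with LysC and trypsin, and run by diaPASEF LC-MS/MS. Values are average log2 fragment/vehicle ratios by unpaired t-test on global-median-normalised Spectronaut quantities of proteins with ≥2 unique peptides.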

USP19 = biological target: T1, USP19 (UniProt O94966)
T1 sequence (whole entry): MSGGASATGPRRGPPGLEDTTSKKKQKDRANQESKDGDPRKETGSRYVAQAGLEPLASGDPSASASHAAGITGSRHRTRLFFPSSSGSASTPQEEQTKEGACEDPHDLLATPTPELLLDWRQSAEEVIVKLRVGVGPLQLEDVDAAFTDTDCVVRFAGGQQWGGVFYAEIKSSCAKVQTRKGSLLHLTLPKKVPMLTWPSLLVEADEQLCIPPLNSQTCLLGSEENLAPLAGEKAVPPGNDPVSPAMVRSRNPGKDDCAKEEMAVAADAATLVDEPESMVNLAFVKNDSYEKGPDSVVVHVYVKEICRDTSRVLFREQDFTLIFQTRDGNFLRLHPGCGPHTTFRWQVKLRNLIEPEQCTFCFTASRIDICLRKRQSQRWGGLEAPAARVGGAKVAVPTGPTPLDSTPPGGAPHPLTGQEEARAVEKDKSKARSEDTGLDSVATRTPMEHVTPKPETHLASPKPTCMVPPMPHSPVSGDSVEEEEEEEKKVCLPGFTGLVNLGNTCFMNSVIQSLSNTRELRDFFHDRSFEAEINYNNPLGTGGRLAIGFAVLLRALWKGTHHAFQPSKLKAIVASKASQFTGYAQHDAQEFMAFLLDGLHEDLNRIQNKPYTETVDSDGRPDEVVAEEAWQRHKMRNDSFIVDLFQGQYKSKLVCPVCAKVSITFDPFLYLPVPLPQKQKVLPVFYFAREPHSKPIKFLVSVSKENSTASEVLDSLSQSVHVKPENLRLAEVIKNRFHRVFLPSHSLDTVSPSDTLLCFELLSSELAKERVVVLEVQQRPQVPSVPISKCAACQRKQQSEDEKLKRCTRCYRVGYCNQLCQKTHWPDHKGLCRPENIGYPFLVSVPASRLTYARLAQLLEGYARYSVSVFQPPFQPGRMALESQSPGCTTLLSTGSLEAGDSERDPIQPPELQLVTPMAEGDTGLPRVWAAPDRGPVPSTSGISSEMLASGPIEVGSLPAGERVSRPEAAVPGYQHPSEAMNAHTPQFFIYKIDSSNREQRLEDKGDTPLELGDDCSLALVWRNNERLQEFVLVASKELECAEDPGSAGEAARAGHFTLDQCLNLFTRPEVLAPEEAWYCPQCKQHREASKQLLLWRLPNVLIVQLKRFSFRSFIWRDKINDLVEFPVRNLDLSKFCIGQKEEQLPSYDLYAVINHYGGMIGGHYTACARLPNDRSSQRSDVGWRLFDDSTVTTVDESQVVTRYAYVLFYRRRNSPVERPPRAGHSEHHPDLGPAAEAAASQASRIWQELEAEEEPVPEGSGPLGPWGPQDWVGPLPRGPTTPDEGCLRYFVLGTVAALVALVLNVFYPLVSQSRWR
Outline: as §1

USP24 = USP24 (UniProt Q9UPU5)
Outline: as §1

USP25 = biological target: T2, USP25 (UniProt Q9UHP3)
T2 sequence (whole entry): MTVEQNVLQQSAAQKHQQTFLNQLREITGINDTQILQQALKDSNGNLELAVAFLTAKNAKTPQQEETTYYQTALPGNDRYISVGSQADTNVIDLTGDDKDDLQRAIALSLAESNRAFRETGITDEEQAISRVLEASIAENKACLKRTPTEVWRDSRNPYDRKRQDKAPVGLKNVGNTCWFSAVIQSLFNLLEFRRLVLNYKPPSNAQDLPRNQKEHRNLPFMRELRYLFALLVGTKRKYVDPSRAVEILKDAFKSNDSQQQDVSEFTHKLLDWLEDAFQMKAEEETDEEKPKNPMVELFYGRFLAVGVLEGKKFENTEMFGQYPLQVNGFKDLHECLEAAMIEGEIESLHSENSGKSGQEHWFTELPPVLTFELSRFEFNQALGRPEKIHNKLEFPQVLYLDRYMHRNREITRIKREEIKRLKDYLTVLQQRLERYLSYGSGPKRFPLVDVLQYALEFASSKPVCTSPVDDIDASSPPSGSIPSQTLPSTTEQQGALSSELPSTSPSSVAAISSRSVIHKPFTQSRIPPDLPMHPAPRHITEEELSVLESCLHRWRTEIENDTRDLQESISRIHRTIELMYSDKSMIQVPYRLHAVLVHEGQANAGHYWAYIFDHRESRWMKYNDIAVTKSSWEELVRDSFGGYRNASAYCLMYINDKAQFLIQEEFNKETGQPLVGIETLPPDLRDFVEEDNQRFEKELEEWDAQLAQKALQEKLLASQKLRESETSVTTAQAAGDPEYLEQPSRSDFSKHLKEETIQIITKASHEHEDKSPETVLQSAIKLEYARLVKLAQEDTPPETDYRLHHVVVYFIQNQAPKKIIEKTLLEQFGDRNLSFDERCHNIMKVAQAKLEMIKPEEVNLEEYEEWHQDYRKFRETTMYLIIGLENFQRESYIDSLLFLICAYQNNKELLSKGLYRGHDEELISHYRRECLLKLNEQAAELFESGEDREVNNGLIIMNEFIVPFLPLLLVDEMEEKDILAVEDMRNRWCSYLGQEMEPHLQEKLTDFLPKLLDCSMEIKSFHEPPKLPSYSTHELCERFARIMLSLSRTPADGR
Outline: as §1

USP28 = biological target: T3, USP28 (UniProt Q96RU2)
T3 sequence (whole entry): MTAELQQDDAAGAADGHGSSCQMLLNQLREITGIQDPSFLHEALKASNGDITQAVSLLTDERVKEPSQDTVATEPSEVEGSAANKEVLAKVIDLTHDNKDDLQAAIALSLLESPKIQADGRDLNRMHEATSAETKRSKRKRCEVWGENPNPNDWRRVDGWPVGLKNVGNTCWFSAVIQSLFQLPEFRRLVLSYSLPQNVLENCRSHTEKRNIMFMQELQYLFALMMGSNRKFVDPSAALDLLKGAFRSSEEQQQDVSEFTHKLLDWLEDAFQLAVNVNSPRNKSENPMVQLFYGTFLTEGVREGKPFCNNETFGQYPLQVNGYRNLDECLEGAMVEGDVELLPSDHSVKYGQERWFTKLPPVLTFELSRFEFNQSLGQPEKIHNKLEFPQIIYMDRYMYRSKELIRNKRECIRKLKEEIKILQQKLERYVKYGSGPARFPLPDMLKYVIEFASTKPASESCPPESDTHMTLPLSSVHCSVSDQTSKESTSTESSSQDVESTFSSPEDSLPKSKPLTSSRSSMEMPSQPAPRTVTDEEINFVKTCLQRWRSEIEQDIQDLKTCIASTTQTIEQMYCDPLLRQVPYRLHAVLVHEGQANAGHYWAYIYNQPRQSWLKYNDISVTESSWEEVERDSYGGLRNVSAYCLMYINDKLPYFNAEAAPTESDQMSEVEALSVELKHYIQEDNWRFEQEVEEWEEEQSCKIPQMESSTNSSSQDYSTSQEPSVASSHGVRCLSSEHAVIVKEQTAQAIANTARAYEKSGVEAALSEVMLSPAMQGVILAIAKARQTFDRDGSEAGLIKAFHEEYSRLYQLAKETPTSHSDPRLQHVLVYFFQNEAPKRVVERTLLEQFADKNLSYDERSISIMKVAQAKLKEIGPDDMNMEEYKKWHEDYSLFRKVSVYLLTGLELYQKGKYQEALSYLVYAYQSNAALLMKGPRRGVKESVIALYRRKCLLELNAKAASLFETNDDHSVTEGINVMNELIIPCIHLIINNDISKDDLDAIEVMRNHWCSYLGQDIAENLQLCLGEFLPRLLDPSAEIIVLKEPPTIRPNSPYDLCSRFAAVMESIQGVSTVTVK
Outline: as §1

Measured: log2 ratio of Biotin-Ahx-Ub-VS probe labelling

USP24, sequence (Q9UPU5 whole entry): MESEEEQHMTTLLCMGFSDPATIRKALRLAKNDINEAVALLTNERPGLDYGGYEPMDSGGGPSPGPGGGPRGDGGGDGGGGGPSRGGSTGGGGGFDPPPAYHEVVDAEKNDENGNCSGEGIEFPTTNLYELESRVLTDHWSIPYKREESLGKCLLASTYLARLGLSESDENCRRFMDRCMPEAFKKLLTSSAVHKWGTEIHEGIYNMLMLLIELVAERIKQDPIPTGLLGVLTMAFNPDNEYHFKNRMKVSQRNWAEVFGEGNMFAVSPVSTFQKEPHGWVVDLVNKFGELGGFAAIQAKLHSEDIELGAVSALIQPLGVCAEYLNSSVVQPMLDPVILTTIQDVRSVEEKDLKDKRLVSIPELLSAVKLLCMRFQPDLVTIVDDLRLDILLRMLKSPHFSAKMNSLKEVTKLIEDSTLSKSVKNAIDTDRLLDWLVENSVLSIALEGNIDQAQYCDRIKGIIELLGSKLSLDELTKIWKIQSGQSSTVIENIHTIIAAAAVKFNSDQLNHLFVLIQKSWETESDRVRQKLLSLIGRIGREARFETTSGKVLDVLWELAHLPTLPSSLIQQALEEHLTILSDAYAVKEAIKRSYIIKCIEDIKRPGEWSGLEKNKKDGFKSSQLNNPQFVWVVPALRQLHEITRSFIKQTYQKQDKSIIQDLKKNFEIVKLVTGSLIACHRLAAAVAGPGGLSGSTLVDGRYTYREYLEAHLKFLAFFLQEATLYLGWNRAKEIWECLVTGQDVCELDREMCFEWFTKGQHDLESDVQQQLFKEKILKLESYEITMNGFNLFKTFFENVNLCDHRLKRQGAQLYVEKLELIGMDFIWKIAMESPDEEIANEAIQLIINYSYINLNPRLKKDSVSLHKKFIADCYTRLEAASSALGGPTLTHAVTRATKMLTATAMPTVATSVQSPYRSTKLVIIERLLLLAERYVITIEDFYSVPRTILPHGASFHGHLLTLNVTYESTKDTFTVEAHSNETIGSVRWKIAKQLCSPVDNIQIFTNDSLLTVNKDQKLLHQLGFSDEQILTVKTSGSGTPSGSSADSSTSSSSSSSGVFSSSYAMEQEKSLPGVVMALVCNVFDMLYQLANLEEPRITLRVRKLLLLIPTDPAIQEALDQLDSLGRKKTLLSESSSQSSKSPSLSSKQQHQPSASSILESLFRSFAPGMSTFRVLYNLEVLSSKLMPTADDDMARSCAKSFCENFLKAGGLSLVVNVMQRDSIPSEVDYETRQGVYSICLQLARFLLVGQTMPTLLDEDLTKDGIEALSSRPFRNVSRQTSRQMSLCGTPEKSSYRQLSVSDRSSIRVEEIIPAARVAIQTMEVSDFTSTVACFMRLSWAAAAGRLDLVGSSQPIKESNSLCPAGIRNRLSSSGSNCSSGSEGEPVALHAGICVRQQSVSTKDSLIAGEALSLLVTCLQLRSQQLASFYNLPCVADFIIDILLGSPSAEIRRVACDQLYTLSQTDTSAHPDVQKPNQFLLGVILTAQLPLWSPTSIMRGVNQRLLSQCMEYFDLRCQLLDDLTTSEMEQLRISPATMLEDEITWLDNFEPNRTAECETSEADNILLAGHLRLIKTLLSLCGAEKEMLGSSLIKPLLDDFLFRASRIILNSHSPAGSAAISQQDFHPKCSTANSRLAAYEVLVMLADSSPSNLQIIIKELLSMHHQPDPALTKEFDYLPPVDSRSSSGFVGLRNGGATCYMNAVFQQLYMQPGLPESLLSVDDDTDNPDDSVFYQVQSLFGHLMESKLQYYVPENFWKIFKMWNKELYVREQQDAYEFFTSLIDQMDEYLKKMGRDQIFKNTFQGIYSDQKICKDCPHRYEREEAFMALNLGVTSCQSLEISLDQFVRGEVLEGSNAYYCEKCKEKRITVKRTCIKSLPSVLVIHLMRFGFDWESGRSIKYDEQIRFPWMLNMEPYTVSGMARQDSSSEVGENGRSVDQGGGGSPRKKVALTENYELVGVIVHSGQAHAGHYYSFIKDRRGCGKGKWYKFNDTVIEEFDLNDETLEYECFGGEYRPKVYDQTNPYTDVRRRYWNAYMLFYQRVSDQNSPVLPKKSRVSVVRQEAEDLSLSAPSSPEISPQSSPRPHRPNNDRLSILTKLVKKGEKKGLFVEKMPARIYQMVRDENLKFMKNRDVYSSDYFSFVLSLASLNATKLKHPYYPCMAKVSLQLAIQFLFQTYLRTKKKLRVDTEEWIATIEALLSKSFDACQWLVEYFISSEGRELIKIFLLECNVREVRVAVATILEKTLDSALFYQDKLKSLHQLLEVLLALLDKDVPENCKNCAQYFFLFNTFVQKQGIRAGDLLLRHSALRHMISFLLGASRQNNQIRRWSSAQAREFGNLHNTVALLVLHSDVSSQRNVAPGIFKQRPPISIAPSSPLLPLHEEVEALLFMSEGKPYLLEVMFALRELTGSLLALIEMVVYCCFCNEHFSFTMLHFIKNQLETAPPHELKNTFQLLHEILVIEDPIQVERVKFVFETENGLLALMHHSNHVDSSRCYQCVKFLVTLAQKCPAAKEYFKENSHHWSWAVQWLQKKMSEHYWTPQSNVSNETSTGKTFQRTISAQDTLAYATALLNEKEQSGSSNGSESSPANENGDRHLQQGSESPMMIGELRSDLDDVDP
USP16, sequence (Q9Y5T5 whole entry, looked up, the tested form may be a part): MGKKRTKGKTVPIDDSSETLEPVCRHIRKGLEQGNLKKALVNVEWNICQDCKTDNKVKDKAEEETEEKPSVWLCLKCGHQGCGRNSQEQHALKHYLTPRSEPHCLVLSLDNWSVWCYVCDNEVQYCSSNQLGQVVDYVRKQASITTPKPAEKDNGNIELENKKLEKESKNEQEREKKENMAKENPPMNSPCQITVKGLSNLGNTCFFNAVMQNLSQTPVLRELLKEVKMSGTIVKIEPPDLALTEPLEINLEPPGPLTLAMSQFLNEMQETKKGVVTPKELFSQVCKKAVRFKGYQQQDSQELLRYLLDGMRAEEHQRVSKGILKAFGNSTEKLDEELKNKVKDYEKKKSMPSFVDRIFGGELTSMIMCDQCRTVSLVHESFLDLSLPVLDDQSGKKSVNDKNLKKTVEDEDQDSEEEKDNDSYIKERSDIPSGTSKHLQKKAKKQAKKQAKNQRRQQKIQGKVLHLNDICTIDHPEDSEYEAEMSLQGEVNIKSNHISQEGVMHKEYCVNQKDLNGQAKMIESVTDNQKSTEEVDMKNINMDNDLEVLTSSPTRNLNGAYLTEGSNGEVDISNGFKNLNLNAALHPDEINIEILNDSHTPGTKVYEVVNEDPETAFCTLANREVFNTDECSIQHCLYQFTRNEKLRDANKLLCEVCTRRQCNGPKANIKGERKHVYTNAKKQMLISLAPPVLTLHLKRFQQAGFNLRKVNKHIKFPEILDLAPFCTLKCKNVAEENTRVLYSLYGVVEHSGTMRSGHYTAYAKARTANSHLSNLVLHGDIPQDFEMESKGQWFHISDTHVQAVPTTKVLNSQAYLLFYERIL

CC(C)n1nccc1NC(=O)CCl
inactive: USP16 -0.153 | USP19 -0.0967 | USP24 -0.207 | USP25 -0.514 | USP28 -0.651
